# Reference: PubChem BioAssay AID651635 (National Center for Advancing Translational Sciences (NCATS), 2012)
# The campaign covered roughly 400,000 compounds. About 1,900 (0.47%) were called active. About 14% were inconclusive and are not listed. The list comes from a sample in which actives are over-represented; it also holds similar structures and randomly drawn compounds. Values without a mark were called inactive. The call rests on the fitted dose curve; in most records, active means well fitted cell-killing curve with a large enough effect; inconclusive means small, poorly fitted or top-dose-only effect, or effect the other way; inactive means no such curve, though single readings can be large or run the other way.
# Assay: Viability Counterscreen for Primary qHTS for Inhibitors of ATXN expression; further: nearly all actives have a fitted effect of over 40% in size
# Settings: S2 cells (HEK-293 line with an ATXN2-luciferase reporter) viability, CellTiter-Fluor protease fluorescence, 24 h; series mostly up to 56.7 µM; activity change, negative = cytotoxicity: at the top concentration
# Potency means the concentration at half of the fitted maximal effect.
Structure (SMILES),"activity change, negative = cytotoxicity [%]",Potency
CCC1CN(CCNC(=O)c2cccc(C)n2)Cc2cc(OC)ccc2O1 (configuration not stated),-11.5,–
Cc1ccc(CN2CC(N3CCC(Cc4ccccc4)CC3)CS2(=O)=O)cc1 (configuration not stated),-41.7,–
COc1ccc(C2OC(CCc3ccccc3)Cc3[nH]c(=S)[nH]c(=O)c32)cc1 (configuration not stated),-35.3,–
COc1cc(=O)n2c(c1C(=O)N(C)Cc1nccs1)CCN(Cc1ccc(Cl)cc1)CC2,2.64,–
COC(=O)c1ccc(CN2C(=O)C(Cc3ccccc3)ON=C2c2ncccc2C)o1 (configuration not stated),-17.5,–
C=C1C(=O)[C@]23C[C@H]1CCC2[C@@]1(C)C(C[C@@H]3O)[C@](C)(C(=O)O)CC[C@@H]1O (some centres not stated),–,15.8 µM (active)
Cc1ccc(F)cc1S(=O)(=O)N1CCC(c2nc3ccccc3s2)CC1,-17.6,–
CC(=O)OC[C@H]1O[C@@H](O[C@H]2[C@H](O)[C@@H](OC(=O)c3ccccc3C(=O)O)[C@H](O)O[C@@H]2COC(C)=O)[C@H](O)[C@@H](OC(=O)c2ccccc2C(=O)O)[C@@H]1O,-4.22,–
O=C(Nc1ccccc1Cl)/C(Cl)=C(\Cl)S(=O)c1ccccc1 (configuration not stated),–,3.55 µM (active)
COc1cccc(NC(=O)c2ccc3c(SCC(=O)O)c4c(nc3c2)CCCC4)c1,-24,–
Nc1ncnc2c1ncn2[C@@H]1O[C@H](CNC(=O)[C@H](N)Cc2cccnc2)[C@@H](O)[C@H]1O,-12,–
CCOC(=O)[C@]12CCC=C1N(Cc1cccc3ccccc13)C(=O)[C@H](CC(=O)NCc1cccc(C(F)(F)F)c1)C2,-37.5,–
Cn1nccc1C(=O)NCC1CCC2(CCN(Cc3c(O)ccc4ccccc34)CC2)O1 (configuration not stated),-8.44,–
OCC1CCCN(c2nc3cc4c(cc3cc2CNCc2cccs2)OCO4)C1 (configuration not stated),-16.8,–
Cc1ccc(C)c(C(O)c2ncc(-c3cccc4ccccc34)[nH]2)c1 (configuration not stated),-33.6,–
S=C(NCCCc1ccccc1)Nc1ccc(Br)cc1,-11.3,–
COc1cccc(CNc2nc3cc(-c4csc5ccccc45)sc3c(=O)n2C)c1,-21.8,–
COc1ccccc1-c1nnc2n1N=C(c1ccc(OC(F)F)c(OCC3CC3)c1)CS2,-23.3,–
O=C1NC(=O)C2C1C(c1ccc([N+](=O)[O-])cc1)=NN2Cc1ccccc1 (configuration not stated),–,inactive
O=C(COC(=O)CCc1c[nH]c(=O)[nH]1)Nc1ccccc1Cl,-9.43,–
O=C(Nc1cccc2cccnc12)c1ccc2sc([C@H]3C[C@H](O)[C@@H](CO)O3)nc2c1,-42,–
Cc1nc2c(OCc3ccc(Cl)cc3Cl)cccn2c1N(C)CC1CC1,–,20 µM (active)

Structure (SMILES),"activity change, negative = cytotoxicity [%]",Potency
NCCCNC(=S)NCCCN(Cc1ccc(Cl)cc1)c1ccc(Br)cn1,–,35.5 µM (active)
CCOC(=O)[C@]12CCC=C1N(Cc1ccco1)C(=O)[C@H](CC(=O)NCc1cccc(C(F)(F)F)c1)C2,-31.8,–
CC1(C)OC(=O)C2=C(C[C@@H](C3CCCCC3)O[C@@H]2c2ccc(Cl)cc2)O1,-14.4,–
C=CC[C@@H](CC(=O)N[C@H](CO)Cc1ccccc1)C(=O)N[C@H](C)COC(=O)[C@@H](CC=C)Cc1ccc(F)cc1,-42.4,–
CCOc1ccc(NC(=O)CSc2nncn2C)cc1,21.1,–
CC(=O)O[C@H]1CC[C@@]2(C)C(=CC[C@@H]3[C@@H]2CC[C@]2(C)C(c4cccnc4)=CC[C@@H]32)C1,-2.28,–
C/C(=N\NC(=O)Cc1ccc(Cl)cc1)c1ccccn1,–,5.62 µM (active)
COc1cc(C)c(CN2CCc3nnc(C(C)NC(=O)c4cccnc4)n3CC2)cc1C (configuration not stated),-8.61,–
CN(C)CCNC(=O)c1cccc(-c2cnc3c(NC=O)cc(-c4cccc(C(F)(F)F)c4)cn23)c1,-0.0438,–
CCOc1ccc(NC(=O)CSc2nc3ccccc3c(=O)n2Cc2cccs2)cc1,-15.2,–
C=CC(=O)Nc1ccc(Nc2ccnc(Nc3ccc(N4CCN(C)CC4)cc3)n2)cc1,–,14.1 µM (active)
CC(=O)c1ccc(Nc2nc(C(N)c3ccccc3)cs2)cc1 (configuration not stated),-21.7,–
Cc1cccc(N2CCN(c3ccc(NC(=O)/C=C\C(=O)O)cc3)CC2)c1,-26.1,–
Cc1c(O)cc2c(c1C)O[C@](C)(CCC[C@H](C)CCC[C@H](C)CCCC(C)C)CC2,-6.32,–
CC(C)(C)OC(=O)N1CCN(C(=O)c2[nH]c(C(F)(F)F)nc2-c2ccccc2)CC1,6.95,–
CCOP(=O)(OCC)C(Cc1ccccc1)N=C(c1ccccc1)c1ccccc1 (configuration not stated),-21.5,–
CCCCOc1ccc(CN2C(=O)C(=O)c3cc(Br)cc(C)c32)cc1OC,–,25.1 µM (active)
CCOc1ccc(-n2nc3ccc(NC(=O)c4ccc(OC)c(Cl)c4)cc3n2)cc1,-8.21,–
C=CCC[C@@H](Cc1ccc(F)cc1)C(=O)O[C@H](CNC(=O)[C@H](CC=C)CC(=O)N(CCO)Cc1ccccc1)c1ccccc1,–,25.1 µM (active)
O=C(c1cn(CC2CCCN(Cc3cc4ccccc4s3)C2)nn1)N1CCCC1 (configuration not stated),-16.3,–
COc1ccccc1-c1ccnc(-n2ncc(C(=O)NCCCN3CCOCC3)c2C)n1,-0.273,–
COC(=O)c1c(OCc2ccc(F)cc2)cc(=O)n2c1CCN(Cc1ccc3cccnc3c1)CC2,-11.1,–

Structure (SMILES),"activity change, negative = cytotoxicity [%]",Potency
CCCc1ccc(C(O)c2ncc(-c3cccc(OC)c3)[nH]2)cc1 (configuration not stated),-15.1,–
CCc1nc2c(OCc3ccc(Cl)cc3Cl)cccn2c1N(C)C(=O)C(C)C,–,22.4 µM (active)
O=C(CC1N=C2c3ccccc3N=C(SCc3cccc(Cl)c3)N2C1=O)NCc1ccc2c(c1)OCO2 (configuration not stated),–,31.6 µM (active)
COc1ccccc1C1CN(Cc2ccccc2O)Cc2ccccc2O1 (configuration not stated),-9.48,–
CC1=NNC(=O)C1CCC(=O)N/N=C(\C)c1ccc(Cl)cc1 (configuration not stated),-20.8,–
CCOC(=O)N(C)c1c(CC)nc2c(OCc3ccccc3C(=O)OC)cccn12,-37.6,–
NC(=O)C1(Nc2ccccc2Cl)CCCC1,-14.6,–
CC(=O)NC(Cc1c[nH]c2ccccc12)C(=O)NCCc1ccccc1 (configuration not stated),22,–
CCC1(C2CCN(Cc3cccnc3)CC2)NC(=O)N(CC2COc3ccccc3O2)C1=O (configuration not stated),-2.28,–
CN1CCN(c2ccc(NC(=O)c3cc(Cl)c4c(c3)OCCO4)cc2)CC1,-8.04,–
COc1ccc(F)c(CN2CCC3(CCC(CNC(=O)c4ccn(C)n4)O3)CC2)c1 (configuration not stated),-17,–
COc1ccc(C[C@H](N)C(=O)N[C@@H]2[C@H](O)[C@H](n3cnc4c(N(C)C)ncnc43)O[C@@H]2CO)cc1,–,2 µM (active)
Cc1ccc2c(C)nc(N3CCCC(C(=O)NC(C)(C)CO)C3)nc2c1 (configuration not stated),-1.89,–
Cc1cnc(C)c(-c2cc(F)c3c(c2)CC(CNC(=O)c2cccc(Cn4cccn4)c2)O3)n1 (configuration not stated),-19.6,–
OC(c1ccc(F)cc1)c1ncc(-c2cccc(C(F)(F)F)c2)[nH]1 (configuration not stated),-35.2,–
COc1ccc(CCCNC(=O)C2Cc3c(-c4cccc(C(N)=O)c4)ccnc3O2)cc1 (configuration not stated),-25.5,–
C=CCC[C@@H](Cc1ccc(F)cc1)C(=O)OC[C@H](Cc1c[nH]c2ccccc12)NC(=O)[C@@H](CC=C)CC(=O)N(CCO)Cc1ccccc1,–,5.62 µM (active)
CC1Cc2[nH][nH]c(=O)c2C(C2CCCC2)O1 (configuration not stated),-24.8,–
O=C(/C=C/c1ccc(Cl)cc1)Nc1ccc(Br)cn1,-29.4,–
OC[C@@H]1CN(Cc2ccncc2)C[C@H](n2cnc3c(N4CCN(c5ccccc5)CC4)ncnc32)O1,-36,–
Cc1cc(C)cc(CN2CCc3nnc(C(NS(C)(=O)=O)C(C)C)n3CC2)c1 (configuration not stated),-15.6,–
O=C(NCCOc1ccccc1)c1ccccc1F,-18.6,–

Structure (SMILES),"activity change, negative = cytotoxicity [%]",Potency
CCOC(=O)c1scc(-c2ccccc2)c1S(=O)(=O)Nc1ccccc1F,-31.3,–
Cc1ccc(S(=O)(=O)c2nc(-c3cccs3)oc2NCc2cccnc2)cc1,-13.9,–
COc1ccc(C2=Nn3c(nnc3-c3ccccc3OC)SC2)cc1OC1CCCC1,–,15.8 µM (active)
CC(=O)Nc1ccc(C=CC(=O)c2ccc([N+](=O)[O-])cc2)cc1,-35.6,–
CCCCN1C(=O)C(C)=C(C)C1OCCc1ccc(OC)c(OC)c1 (configuration not stated),-10.5,–
COc1cccc(CN(C)C(=O)CC[C@H]2O[C@@H](n3cnc4c(NC(=O)c5ccccc5)ncnc43)[C@H](O)[C@@H]2O)c1,-19.7,–
CCOc1ccc(NC(=O)CSc2c3c(nc4ccccc24)CCCC3)cc1,–,25.1 µM (active)
CCCCC(=O)N(C)c1c(CC)nc2c(OCc3ccc(Cl)cc3Cl)cccn12,-11.9,–
CC1(C)[C@H](O[C@H]2O[C@H](C(=O)O)[C@@H](O)[C@H](O)[C@H]2O[C@@H]2O[C@H](C(=O)O)[C@@H](O)[C@H](O)[C@H]2O)CC[C@@]2(C)[C@H]1CC[C@]1(C)[C@H]2C(=O)C=C2[C@H]3C[C@@](C)(C(=O)O)CC[C@]3(C)CC[C@]21C,-18.3,–
Cc1nc2nc(NCc3cccc(Br)c3)[nH]n2c(=O)c1Cc1ccccc1,-9.08,–
CCOc1ccc(C(=O)Nc2ccc3nc4c(c(Nc5ccccc5OC)c3c2)CCCC4)cc1,–,14.1 µM (active)
CCOC(=O)c1c(-c2ccc(-c3ccccc3)cc2)csc1NC(=O)CCC(=O)O,-35.3,–
CN(C)CCN1CCN(c2cc(-c3cccc(Cl)c3)nc3ccnn23)CC1,-1.53,–
COc1cc(=O)n2c(c1C(=O)NC(C)c1ccco1)CCN(C(=O)c1cn3ccc(C)cc3n1)CC2 (configuration not stated),-5.3,–
CCOC(=O)/C(=C\c1ccc([N+](=O)[O-])cc1)C(=O)c1cc(C(C)=O)c(Nc2ccccc2)s1,–,31.6 µM (active)
CCCNC(=O)c1cc2c(c(-c3cccc(-c4ccc(C#N)cc4)c3)n1)[C@@H](CCO)N(C(=O)CC)C2,-27.1,–
C=CC[C@H](CC(=O)OC(C)(C)C)C(=O)OC[C@H]1CCCN1C(=O)[C@H](CC=C)CC(=O)N(CCO)Cc1ccccc1,-32.5,–
NC(=O)NC(CC(=O)NNC(=O)c1ccccn1)c1ccc(Cl)cc1 (configuration not stated),-27.3,–
COCCCNC(=S)N(Cc1ccccc1)Cc1ccc(F)cc1,-7.99,–
C=CC[C@@H](CC(=O)N[C@H](CO)Cc1ccccc1)C(=O)N[C@@H](COC(=O)[C@@H](CC=C)Cc1ccc(F)cc1)Cc1c[nH]c2ccccc12,-20.2,–
NNc1nnc(Cc2ccncc2)c2ccccc12,-5.09,–
